TCR-CD3 inh = blocks the human TCR-CD3 interaction. hit rate 0.37% among 360,000. inhibition, % at 9.4 µM. TAMRA-labeled TCR probe fluorescence, biochemical. AID 651800; in the data active = inhibition above about 19%;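 note: recombinant mutant TCR 2C K166C tagged with TAMRA read by polarization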
Rin1-Abl PPI inh = human Rin1-Abl interaction inhibition | TR-FRET Rin1/Abl binding, biochemical | inhibition, % at 7.35 µM | hit rate 0.4% among 360,000 | AID 588664; in the data active = inhibition above about 5%, passing the limit was not always enough
UHRF1 binding = UHRF1 methyl-DNA binding inhibition | inhibition, % at 4.4 µM | hit rate 0.75% among 370,000 | UHRF1 binding to methylated oligo, TR-FRET | AID 687016; in the data active = inhibition above about 21%;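 note: UHRF1 SRA domain binding a hemimethylated CpG hairpin DNA probe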
MBD2 inh = MBD2-methylated oligo binding inhibition | TR-FRET, MBD2 binding to methylated oligonucleotide | inhibition, % at 4.4 µM | hit rate 0.31% among 370,000 | AID 686964; in the data active = inhibition above about 13%
Target sequence (Q9UBB5 whole entry, looked up): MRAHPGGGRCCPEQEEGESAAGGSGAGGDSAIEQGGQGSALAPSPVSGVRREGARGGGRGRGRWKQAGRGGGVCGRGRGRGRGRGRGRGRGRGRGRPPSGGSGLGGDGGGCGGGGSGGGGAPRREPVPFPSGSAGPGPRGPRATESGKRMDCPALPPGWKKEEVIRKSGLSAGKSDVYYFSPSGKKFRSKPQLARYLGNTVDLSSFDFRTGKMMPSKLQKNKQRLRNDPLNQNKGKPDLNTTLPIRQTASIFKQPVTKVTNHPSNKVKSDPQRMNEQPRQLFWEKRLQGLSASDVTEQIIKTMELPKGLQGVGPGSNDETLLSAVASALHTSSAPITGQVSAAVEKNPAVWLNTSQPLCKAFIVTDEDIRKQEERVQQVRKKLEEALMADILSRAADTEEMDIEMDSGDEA
LEDGF integ inh = blocks HIV-1 LEDGF/p75-dependent DNA integration; TR-FRET IN-LEDGF/p75 DNA integration, Eu/Cy5; inhibition, % at 3.7 µM; hit rate 0.64% among 370,000;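 active = inhibition above the screen-wide mean plus 3 SD, cut at about 13% in these data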;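 note: signal is the Cy5 over europium emission ratio at 671 and 618 nm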
Numbers stand for hits; . = inactive; / = not tested or not shown. A selection: hits, their analogues and other compounds. The true share with any hit is near 2%.

SMILES | TCR-CD3 inh | Rin1-Abl PPI inh | UHRF1 binding | MBD2 inh | LEDGF integ inh
N#Cc1c(NC(=O)c2ccc(Br)o2)n(-c2ccccc2)c2nc3ccccc3nc12 | . | 7.7 | . | . | .
O=C1NC(=O)/C(=C\c2ccc(Br)o2)S1 | . | . | 45.1 | . | .
CC(C)[C@@H]1Cc2[nH][nH]c(=O)c2[C@H](C(C)C)O1 | . | / | . | . | .
CN1C(=S)N(c2cccnc2)C(=O)/C1=C\c1ccc(N(C)C)cc1 | . | . | 42.7 | . | .
CCc1cccc(C)c1NC(=O)CCN1C(=O)NC(C)(C)C1=O | . | . | . | . | .
O=C(Nc1ccccc1)/C(=C/c1ccc2c(c1)OCO2)NC(=O)c1ccco1 | . | . | 21 | . | .
CCOC(=O)c1c(C)[nH]c(C)c1S(=O)(=O)NCCc1ccco1 | . | . | . | . | .
Oc1c(Br)cc(Br)cc1/C=N/Nc1ccc(Cl)nn1 | . | . | . | . | .
C[C@@H]1CN([C@@H](C)CO)S(=O)(=O)c2ccc(Br)cc2O[C@H]1CN(C)C(=O)Nc1ccc2c(c1)OCO2 | . | . | 56 | . | .
CC(C)(C)OC(=O)C[C@H]1C/C=C\C[C@@H](CC(=O)N[C@H](CO)Cc2ccccc2)C(=O)NC[C@H](c2ccccc2)OC1=O | . | . | . | . | .
COc1cccc(NC(=O)CN(C)C(=O)CNC(=O)c2sc3ccccc3c2Cl)c1 | . | . | 21.3 | . | .
COc1ccc(C(=O)OCC(=O)c2ccc3c(c2)NC(=O)CO3)cc1OC | . | . | 58.5 | . | .
CCOC(=O)C(=O)NCc1ccc(/C=C2/N=C(C)C(C(=O)OCC)=C2O)o1 | . | . | . | . | .
Cc1ccc(C(C(=O)NC2CCCCC2)N(CCC(C)C)C(=O)CNC(=O)c2ccco2)o1 (stereo not drawn) | . | . | 20.9 | . | .
COc1ccc(C(CNC(=O)c2ccc(NS(=O)(=O)c3ccc4c(c3)OCCO4)cc2)N(C)C)cc1 (stereo not drawn) | . | . | 21.4 | . | .
COc1ccc(C)c2sc(N3CCCC3)nc12 | . | . | 25.4 | . | .
Cc1ccc(C(=O)NCCCCNC(=O)c2ccc(C)o2)o1 | . | . | . | . | .
Cc1ccc(-c2csc(NCCn3c(-c4ccncc4)nc4ccccc43)n2)cc1 | . | . | 22.3 | . | .
Cc1ccc(SCc2cn3cc(Cl)ccc3n2)cc1 | . | . | . | . | .
CCOC(=O)Cc1csc(NC(=O)CSc2nnc3ccccn23)n1 | . | . | 32 | . | .
C[C@H](CO)N1C[C@H](C)[C@@H](CN(C)Cc2ccc(Oc3ccccc3)cc2)Oc2cc(Br)ccc2S1(=O)=O | . | . | . | . | .
CC(C)Cc1nnc(NC(=O)CCS(=O)(=O)c2ccc(Cl)cc2)s1 | . | . | 24.3 | . | .
Cc1cc(C)c(C)c(S(=O)(=O)N2CCN(C(=O)c3ccccc3OCc3c(C)noc3C)CC2)c1C | . | . | 28 | . | .
Cc1[nH]c2ccccc2c1C(=O)CSC(=S)N(C)C1CCCCC1 | . | . | 26 | . | .
O=c1c2c([nH]c3ccccc13)CCCC2 | . | . | . | . | .
SMILES | TCR-CD3 inh | Rin1-Abl PPI inh | UHRF1 binding | MBD2 inh | LEDGF integ inh
CC(C)CC1C(=O)N(Cc2cn(CCC3OCCCO3)nn2)CCS(=O)(=O)N1Cc1ccc(-c2ccc(Cl)nc2)cc1 (stereo not drawn) | . | . | . | . | .
CC(C)c1nc2oc3c(=O)[nH]cnc3c2c2c1COC(C)(C)C2 | . | . | . | . | .
CCCCn1nnnc1C1(C)CCC(=O)N1CCCN1CCOCC1 (stereo not drawn) | . | / | 21.6 | . | .
O=C(Nn1cnnc1)c1ccc(Cl)c([N+](=O)[O-])c1 | . | . | 24.7 | . | .
C[C@@H]1COc2cc(N3CCCCC3)ccc2S(=O)(=O)N1 | . | / | 22 | . | .
COc1ccc(NC(=O)CN(C)Cc2cccs2)cc1Cl | . | . | . | . | .
Cc1cc(-c2csc(NC(=O)c3ccc(C#N)cc3)n2)c(C)n1Cc1ccco1 | . | . | 57 | 22 | 68
COC(=O)[C@H]1C[C@@]2(O)CN(S(=O)(=O)c3ccc(C)cc3)C[C@@]2(OC(=O)NC2CCCC2)C[C@H]1C(=O)OC | . | . | 24 | . | .
CCOC(=O)[C@]12CCC=C1N(Cc1ccccc1)C(=O)[C@H](CC(=O)NCCC(C)C)C2 | . | / | 23.6 | . | .
CC(=O)N1CCn2c3c(c4cc(C)ccc42)CCCC31 (stereo not drawn) | . | . | . | . | .
CCC1=NN2C(=N)/C(=C\c3cccn3-c3ccc(C)cc3C)C(=O)N=C2S1 | . | . | 30.0 | . | .
O=C(O)COc1ccc(/C=N/NC(=O)c2ccc(-c3csc(Nc4ccc(Cl)cc4)n3)cc2)cc1 | . | . | 21.1 | . | .
Cc1ccc2nc(-c3cccc(Br)c3)c(Cc3ccccc3C(F)(F)F)n2c1 | . | . | . | . | .
Cc1cc(C)c(Nc2cc(S(=O)(=O)O)c(N)c3c2C(=O)c2ccccc2C3=O)c(C)c1 | . | . | 22.8 | . | .
CCN1CCc2nc(N)sc2C1 | . | . | . | . | .
Cc1cccc(NC(=O)COC(=O)c2c(-c3ccccc3)noc2C)c1 | . | . | . | . | .
O=C(O)c1ccccc1C(=O)c1cccs1 | . | . | 24 | . | .
CCC(C)Nc1nc(C)nc2c1nnn2Cc1ccccc1 (stereo not drawn) | / | / | . | . | .
CCOC(=O)C1(C)CCN1C(=O)/C=C/c1ccccc1 (stereo not drawn) | . | . | . | . | .
Cc1csc(C(C)N(C)C(=O)c2ccc(OC3CCN(Cc4ccccn4)CC3)cc2)n1 (stereo not drawn) | . | . | . | . | .
O=C(COc1ccc(Br)cc1)NNC(=O)c1cc(S(=O)(=O)N2CCOCC2)ccc1Cl | . | . | . | . | 35
Cc1ccnc(-n2c(C)cc(C=O)c2C)c1 | . | . | 23.2 | . | .
Cc1ccccc1CNS(=O)(=O)c1c(C)[nH]c(C)c1C(=O)N1CCCCC1 | . | . | . | . | .
CC(C)(C)OC(=O)NCCCCCNC(=O)c1[nH]cnc1C(=O)Nc1cc(Br)ccc1F | . | . | . | . | .
Cc1cc(C)cc(-c2nnc(SCC(=O)NCc3cccs3)o2)c1 | . | . | . | . | .
SMILES | TCR-CD3 inh | Rin1-Abl PPI inh | UHRF1 binding | MBD2 inh | LEDGF integ inh
Cc1ccc(NC(=O)C2OCCc3ccccc32)cc1 (stereo not drawn) | . | . | . | . | .
CC(=O)Nc1ccc(Nc2ncnc3c2cnn3-c2ccccc2)cc1 | . | . | . | . | .
C[C@@H]1CN(C(=O)OC(C)(C)C)CCN1c1ccc(N2CCN(Cc3ccccc3)[C@@H](C)C2)c(C#N)c1 | . | / | . | . | .
CC(C)c1ccc(C(C(C(=O)c2ccccc2)N2CCOCC2)N2CCOCC2)cc1 (stereo not drawn) | . | . | 47 | . | .
NC(=O)CC(NC(=O)c1ccc(Br)cc1)c1ccc(N2CCC(Br)CC2)c([N+](=O)[O-])c1 (stereo not drawn) | . | . | . | . | .
CCOC(=O)CSc1nc(C)cc(Oc2ccc(=O)n(C)n2)n1 | . | . | . | . | .
